High-throughput results (PubChem BioAssay)
This is a sample that favours compounds with a hit; in the whole collection about 2.3% have one here.
SENP8 block-1 – SENP8 (human) protease inhibition; Q96LD8; recombinant SENP8, Nedd8 substrate fluorescence; inhibition, % at 20 µM; 360,000 tested, 0.64% active; in the data active = inhibition mostly above about 40%, no sharp cut-off; inactive = mostly below about 27%
Target sequence (Q96LD8 whole entry, looked up): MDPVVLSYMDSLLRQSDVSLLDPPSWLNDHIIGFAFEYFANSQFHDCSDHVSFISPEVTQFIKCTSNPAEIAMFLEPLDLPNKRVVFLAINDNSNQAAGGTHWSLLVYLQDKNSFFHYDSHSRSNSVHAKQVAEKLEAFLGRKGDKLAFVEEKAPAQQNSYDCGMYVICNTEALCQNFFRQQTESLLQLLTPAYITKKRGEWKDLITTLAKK
SENP8 block-2 – inhibitors of human SENP8 protease | Q96LD8 | purified SENP8, Z-RLRGG-aminoluciferin cleavage, luminescence | 330,000 tested, 1.2% active | AID 2540 | inhibition, % at 10 µM; in the data active = inhibition above about 50%
SENP6 block – SENP6 protease inhibition | Recombinant SENP6 catalytic domain, aminoluciferin luminescence | 330,000 tested, 1.8% active | inhibition, % at 10 µM;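 active = inhibition above about 50% at the single tested dose, limit read from the data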
LGR2 antag – Drosophila LGR2 receptor signaling inhibition; HEK293 LGR2, CRE-luciferase, bursicon-stimulated, 4 h; inhibition, % at 9.99 µM; 380,000 tested, 0.35% active; AID 720647;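 active = drop in luminescence signal, shown as inhibition above about 50% in the replicate tests, limit read from the data, passing the limit was not always enough; inconclusive = probably only some replicates passing the limit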;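 note: agonist challenge used bursicon conditioned medium at about half maximal strength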
SENP7 inh – SENP7 protease inhibition | Q9BQF6 | recombinant SENP7, Z-RLRGG-aminoluciferin luminescence, 40 min | inhibition, % at 5 µM | 330,000 tested, 1.5% active | AID 434973;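 active = inhibition above about 50% at the single test dose, limit read from the data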
Target sequence (Q9BQF6 706-1050 limits assumed): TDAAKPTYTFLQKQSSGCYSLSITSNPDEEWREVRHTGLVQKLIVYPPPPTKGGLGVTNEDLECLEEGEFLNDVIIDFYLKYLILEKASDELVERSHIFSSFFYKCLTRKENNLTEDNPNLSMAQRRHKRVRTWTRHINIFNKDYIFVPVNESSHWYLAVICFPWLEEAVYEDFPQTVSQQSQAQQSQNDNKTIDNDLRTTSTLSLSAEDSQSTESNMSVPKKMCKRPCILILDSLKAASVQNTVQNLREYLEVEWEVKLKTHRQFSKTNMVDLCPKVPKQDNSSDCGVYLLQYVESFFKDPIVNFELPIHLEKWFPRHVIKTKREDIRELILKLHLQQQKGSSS
HSP90 refold inh – blocks HSP90-mediated luciferase refolding in reticulocyte lysate. Rabbit reticulocyte lysate, luciferase refolding luminescence, 3 h. inhibition, % at 5.6 µM. 290,000 tested, 0.91% active;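 active = inhibition above the screen-wide mean plus 3 SD, computed separately per campaign, cut at about 16% in these data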;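 note: inhibitors lower the luminescence because luciferase stays unfolded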
HSP90 inh confirm – HSP90 inhibition, confirmation assay; AID 1846; 2,300 tested, 64% active; shares compounds with HSP90 refold inh; inhibition, % at 5.9 µM; rabbit reticulocyte lysate, luciferase refolding luminescence, 3 h; in the data active = inhibition above about 18%
luciferase ctr – firefly luciferase inhibition, HSP90 counter-screen. shares compounds with HSP90 refold inh. purified native firefly luciferase, luminescence. inhibition, % at 5.9 µM. 2,300 tested, 48% active. AID 1847;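 active = inhibition above the mean inhibition of all tested sample wells plus 3 SD, cut at about 10% in these data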
Large screens that a line does not name were inactive (follow-up assays come after a bar, where shown).

COc1ccc(-n2ncc3c(NCCCN4CCOCC4)ncnc32)cc1	HSP90 refold inh 28 | HSP90 inh confirm 32 | luciferase ctr 32
CO[C@H]1CN(C)C(=O)c2ccc(NS(=O)(=O)CC(F)(F)F)cc2OC[C@H](C)N(CCC(F)(F)F)C[C@@H]1C	none (no result: SENP8 block-1, SENP8 block-2, SENP6 block, SENP7 inh, HSP90 refold inh)
CCn1c(=O)cc(OCC(=O)NCCc2ccc(OC)c(OC)c2)c2ccccc21	HSP90 refold inh 48 | HSP90 inh confirm inactive | luciferase ctr inactive
CN1c2ccc(-c3cccc(C#N)c3)cc2[C@@H]2[C@@H](CCN2S(=O)(=O)c2ccccc2)[C@H]1CO	none (no result: SENP8 block-1, SENP8 block-2, SENP6 block, SENP7 inh, HSP90 refold inh)
NC(=O)c1ccc(N=Nc2c(O)c3ccccc3[nH]c2=O)cc1	none (no result: SENP8 block-1, LGR2 antag) | HSP90 inh confirm inactive | luciferase ctr inactive
CN(C(=O)CSc1nc(-c2ccccc2)cn1N)C(c1ccccc1)c1ccccc1	HSP90 refold inh 18 | HSP90 inh confirm inactive | luciferase ctr inactive
CCCNC(=O)N1CC2(C1)CN(C(C)=O)[C@@H](CO)c1c2c2ccc(OC)cc2n1C	none (no result: SENP8 block-1, SENP8 block-2, SENP6 block, SENP7 inh, HSP90 refold inh)
CSc1nnc(-c2ccccc2Cl)o1	none (no result: LGR2 antag)
O=C(N/N=C\c1ccccn1)c1ccccc1O	none (no result: LGR2 antag)
COc1ccc(C)cc1Nc1nc(N)c2ccccc2n1	none
Nc1ccccc1SSc1ccccc1N	none | HSP90 inh confirm 36 | luciferase ctr inactive
CCC(C)c1ccc(OCc2ccc(C(=O)OC)o2)cc1 (stereo not drawn)	HSP90 refold inh 25.6 | HSP90 inh confirm 65.0 | luciferase ctr inactive
Cc1ccc(S(=O)(=O)Nc2ccc3c(c2)CC(=O)N([C@H](C)CO)C[C@@H](C)[C@H](CN(C)S(=O)(=O)c2ccc(F)cc2)O3)cc1	none (no result: SENP8 block-1, SENP8 block-2, SENP6 block, SENP7 inh, HSP90 refold inh)
C=CCNCCOc1ccc(C)cc1[N+](=O)[O-]	none
O=C(CSc1nc(-c2ccccc2)nc2ccccc12)Nc1nccs1	HSP90 refold inh 22 | HSP90 inh confirm inactive | luciferase ctr inactive
O=C(c1ccc(Cl)c(Cl)c1)c1cnc(Nc2ccccc2)s1	none (no result: LGR2 antag)
CCN(CC)CCN(C(=O)c1ccc2ncsc2c1)c1nc2cc3c(cc2s1)OCO3	HSP90 refold inh 34 | HSP90 inh confirm 34 | luciferase ctr 16
CCCCCC(=O)Nc1nc(C)c(-c2csc(Nc3ccccc3OC)n2)s1	none
C[C@@H]1CCCCO[C@@H](CN(C)C(=O)Cc2ccccc2)[C@H](C)CN([C@H](C)CO)C(=O)c2cc(NS(=O)(=O)c3ccccc3)ccc2O1	none (no result: SENP8 block-1, SENP8 block-2, SENP6 block, SENP7 inh, HSP90 refold inh)
O=C(C[C@H]1CC[C@H]2[C@@H](COC[C@H](O)CN2Cc2ccccc2)O1)NCCc1ccccc1	none (no result: SENP8 block-1, SENP8 block-2, SENP6 block, SENP7 inh, HSP90 refold inh)
COc1cc2cc(C(=O)N3CCOCC3)cc(-c3ccc(C)cc3)c2cc1OC	HSP90 refold inh 50 | HSP90 inh confirm inactive | luciferase ctr inactive
COc1ccc(OC)c(/C=N/Nc2nncn2/N=C/c2cc(OC)ccc2OC)c1	HSP90 refold inh 42 | HSP90 inh confirm inactive | luciferase ctr inactive
CCc1c(C)[nH]c(C(=O)OCc2ccccc2)c1C	HSP90 refold inh 24 (no result: SENP8 block-2, SENP6 block, SENP7 inh) | HSP90 inh confirm inactive | luciferase ctr inactive
O=C(O)c1ccc(-c2ccc(-c3ccccc3)cc2)s1	SENP8 block-2 97, SENP6 block 99, SENP7 inh 101, HSP90 refold inh 94 (no result: LGR2 antag) | HSP90 inh confirm 93 | luciferase ctr 83
CCC(=O)N1CC2(C1)CN(Cc1ccc3c(c1)OCO3)[C@H](CO)c1c2c2ccc(OC)cc2n1C	none (no result: SENP8 block-1, SENP8 block-2, SENP6 block, SENP7 inh, HSP90 refold inh)
Cc1ccc(/C([O-])=C(/C(=S)Nc2ccc(SC(F)F)cc2)[n+]2ccccc2)cc1[N+](=O)[O-]	none (no result: LGR2 antag)
CO[C@H]1CN(C)C(=O)c2ccc(NC(C)=O)cc2OC[C@@H](C)N(Cc2ccncc2)C[C@@H]1C	none (no result: SENP8 block-1, SENP8 block-2, SENP6 block, SENP7 inh, HSP90 refold inh)
Cc1cc(=O)oc2cc(OCC(=O)NCCc3c[nH]c4ccc(F)cc34)ccc12	none
C[C@@H]1CN([C@@H](C)CO)C(=O)c2cc(NS(=O)(=O)c3ccccc3)ccc2O[C@@H](C)CCCCO[C@@H]1CN(C)C(=O)CCC(F)(F)F	none (no result: SENP8 block-1, SENP8 block-2, SENP6 block, SENP7 inh, HSP90 refold inh)
CCOc1ccc(/C=C2\CCC(C3CCCC3)C2=O)cc1OC (stereo not drawn)	none
CN1CCN(C(=O)C[C@@H]2CC[C@@H]3[C@H](COC[C@H](O)CN3C(=O)c3ccc(F)cc3)O2)CC1	none (no result: SENP8 block-1, SENP8 block-2, SENP6 block, SENP7 inh, HSP90 refold inh)
